Measurements reported in article PMC4336329 (PLoS ONE, 2015).
About 2,200 (0.71%) of roughly 310,000 compounds showed an effect of 50% or more. The effect is printed as a negative number. The sample holds strong results, similar compounds and a random draw of the others, so the mix is not that of the screen.

molecular target: human ether-à-go-go-related gene (hERG) potassium channel (human, UniProt Q12809); assay: primary screen, population patch clamp on CHO cells stably expressing hERG; higher = less effect of the substance
Sequence (Q12809 whole entry, looked up): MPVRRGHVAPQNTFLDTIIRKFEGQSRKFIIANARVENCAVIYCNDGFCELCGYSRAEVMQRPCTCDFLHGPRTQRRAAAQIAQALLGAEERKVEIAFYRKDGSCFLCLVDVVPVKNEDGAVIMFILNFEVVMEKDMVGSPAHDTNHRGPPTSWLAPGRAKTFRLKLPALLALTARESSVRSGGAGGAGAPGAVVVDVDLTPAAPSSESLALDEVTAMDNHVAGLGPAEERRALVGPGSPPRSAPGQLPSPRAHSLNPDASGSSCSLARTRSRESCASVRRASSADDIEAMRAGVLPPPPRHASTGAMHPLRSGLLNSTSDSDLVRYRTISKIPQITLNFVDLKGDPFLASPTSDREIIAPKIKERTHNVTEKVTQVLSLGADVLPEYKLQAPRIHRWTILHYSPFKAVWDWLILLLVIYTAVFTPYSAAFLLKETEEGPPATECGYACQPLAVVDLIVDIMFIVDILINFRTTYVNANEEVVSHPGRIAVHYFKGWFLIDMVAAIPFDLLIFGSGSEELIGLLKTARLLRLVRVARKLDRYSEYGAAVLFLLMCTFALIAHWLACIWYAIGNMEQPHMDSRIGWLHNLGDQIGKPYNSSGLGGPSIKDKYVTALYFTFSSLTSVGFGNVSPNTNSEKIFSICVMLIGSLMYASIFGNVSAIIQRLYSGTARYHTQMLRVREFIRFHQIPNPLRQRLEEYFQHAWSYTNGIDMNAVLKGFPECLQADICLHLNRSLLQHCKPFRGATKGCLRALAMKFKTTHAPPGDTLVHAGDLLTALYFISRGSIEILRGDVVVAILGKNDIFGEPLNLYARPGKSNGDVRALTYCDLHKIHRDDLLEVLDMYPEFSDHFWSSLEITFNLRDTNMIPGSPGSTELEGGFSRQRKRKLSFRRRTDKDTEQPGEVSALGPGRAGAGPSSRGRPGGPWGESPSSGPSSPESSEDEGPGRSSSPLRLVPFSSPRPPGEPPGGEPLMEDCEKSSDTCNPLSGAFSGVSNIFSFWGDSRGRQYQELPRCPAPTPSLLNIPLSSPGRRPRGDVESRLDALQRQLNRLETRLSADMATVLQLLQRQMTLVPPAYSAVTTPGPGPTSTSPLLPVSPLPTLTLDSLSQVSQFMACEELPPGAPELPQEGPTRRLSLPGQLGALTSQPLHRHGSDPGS

Compared with CCN1CCN(c2ncnc3sc(C)c(-c4ccccc4)c23)CC1, N#Cc1cccnc1N1CCN(C(=O)c2ccco2)CC1 is higher in “hERG current change (%, negative = inhibition) at 1uM” value: -25.9% for the first, 12.7% for the second.

Compared with O=C(Nc1cccc(Oc2ccc3c(c2)C(=O)NC3=O)c1)c1cccs1, COc1cccc(C(=O)Nc2cccc(-c3nc4ncccc4o3)c2C)c1 is higher in “hERG current change (%, negative = inhibition) at 1uM” value: -2.79% for the first, 12.6% for the second.

Going from Cc1ccccc1N1C(=O)C(Oc2ccc(Cl)cc2)C1CNCCCOC(C)C (centres unmarked) to Cc1ccc2[nH]c(=O)c(CN(CCCN(C)C)C(=O)Nc3ccc(Cl)cc3)cc2c1, the “hERG current change (%, negative = inhibition) at 1uM” value falls from -3.82% to -62.7%.

Compared with O=C(OCc1nnc(-c2ccc([N+](=O)[O-])cc2)o1)C1CC(=O)N(CCc2ccccc2)C1 (centres unmarked), O=C(OCc1ccc([N+](=O)[O-])cc1)C1CC(=O)N(CCc2ccccc2)C1 (centres unmarked) is lower in “hERG current change (%, negative = inhibition) at 1uM” value: -17.8% for the first, -56.3% for the second.

Going from O=C(OCc1ccc([N+](=O)[O-])cc1)C1CC(=O)N(c2ccccc2)C1 (centres unmarked) to Nc1ccc(OCc2ccccc2)cc1, the “hERG current change (%, negative = inhibition) at 1uM” value rises from -36% to 10.7%.

Compared with COc1ccc(CCn2c(=N)c(C(=O)NCc3ccco3)cc3c(=O)n4cccc(C)c4nc32)cc1, Cc1cccn2c(=O)c3cc(C(=O)NCc4ccco4)c(=N)n(CCc4ccccc4)c3nc12 is lower in “hERG current change (%, negative = inhibition) at 1uM” value: -76.6% for the first, -82.2% for the second.

Going from Cc1cccn2c(=O)c3cc(C(=O)NCc4ccco4)c(=N)n(CCOCCO)c3nc12 to Cc1cccn2c(=O)c3cc(C(=O)NCc4ccco4)c(=N)n(C(C)C)c3nc12, the “hERG current change (%, negative = inhibition) at 1uM” value falls from -63.3% to -84.9%.

Compared with Cc1cccn2c(=O)c3cc(S(=O)(=O)c4ccccc4)c(=N)n(Cc4ccco4)c3nc12, Cc1cccn2c(=O)c3cc(C(=O)NCCc4ccccc4)c(=N)n(Cc4ccco4)c3nc12 is lower in “hERG current change (%, negative = inhibition) at 1uM” value: 5.3% for the first, -35.5% for the second.

Compared with Cc1cccn2c(=O)nc(SCC(=O)NCc3ccco3)nc12, COc1ccccc1NC(=O)CSc1nnnn1C is higher in “hERG current change (%, negative = inhibition) at 1uM” value: 4.54% for the first, 16.4% for the second.

Compared with CCOC(=O)CC1Sc2ccccc2NC1=O (centres unmarked), CCOC(=O)c1c(C)n(CC(O)c2ccccc2)c2ccc(O)cc12 (centres unmarked) is higher in “hERG current change (%, negative = inhibition) at 1uM” value: -7.75% for the first, 13.6% for the second.

Compared with CCN1CCc2c(sc(NC(=O)c3ccc(C(=O)c4ccccc4)cc3)c2C(N)=O)C1.Cl, CC(=O)Nc1ccc(/C=N/NC(=O)CCN2CCN(c3ccccc3)CC2)cc1 is higher in “hERG current change (%, negative = inhibition) at 1uM” value: -7.72% for the first, 5.44% for the second.

Compared with CC1(c2nnc(-c3ccncc3)o2)CC(c2ccccc2)=NO1 (centres unmarked), Clc1cccc(OCc2nnc(-c3ccccc3Br)o2)c1 is lower in “hERG current change (%, negative = inhibition) at 1uM” value: 16.4% for the first, 9.74% for the second.

Compared with O=Cc1ccc(-c2ccc(C(=O)O)cc2)o1, CC(=O)c1ccc(-n2ccnc2)cc1 is higher in “hERG current change (%, negative = inhibition) at 1uM” value: -2.38% for the first, 7.14% for the second.

Compared with O=C(CC1CCCCC1)c1c(O)c2ccccc2oc1=O, CCCn1c2ccccc2c2cnn(CC(=O)NC3CCCCC3)c(=O)c21 is higher in “hERG current change (%, negative = inhibition) at 1uM” value: -4.69% for the first, 10.5% for the second.

First: CCN(CC(=O)Nc1c(F)cccc1F)C(=O)CSC(=S)N1CCCC1
Second: O=C(NCCCn1ccnc1)c1ccc(N2CCCCC2)c([N+](=O)[O-])c1
The “hERG current change (%, negative = inhibition) at 1uM” value of the first is higher: 6.34% for the first, -54.1% for the second.

Going from Cc1cccc(-n2c(/C=C/c3ccc([N+](=O)[O-])o3)nc3ccccc3c2=O)c1 to O=C(CCN1CCN(c2ccccc2)CC1)N/N=C/c1ccc([N+](=O)[O-])o1, the “hERG current change (%, negative = inhibition) at 1uM” value falls from 2.06% to -58.5%.

Compared with S=C(N/N=C/c1cccc2ccccc12)Nc1cccc(Cl)c1, Cc1ccc2[nH]c(=O)c(CN(CCCN(C)C)C(=O)Nc3cccc(Cl)c3)cc2c1 is lower in “hERG current change (%, negative = inhibition) at 1uM” value: 11.3% for the first, -26.3% for the second.

Compared with COc1ccc(OC)c(-n2c(CN3CCC(C(N)=O)CC3)nc3ccccc3c2=O)c1, COc1ccc(OC)c(-n2c(CNC3CCN(Cc4ccccc4)CC3)nc3ccccc3c2=O)c1 is lower in “hERG current change (%, negative = inhibition) at 1uM” value: 7.22% for the first, -69.9% for the second.

Compared with COc1ccc(CNC2CCN(Cc3ccccc3)CC2)cc1, COc1ccc(C(CNC(=O)COc2ccccc2)N2CCCCC2)cc1 (centres unmarked) is lower in “hERG current change (%, negative = inhibition) at 1uM” value: -3.31% for the first, -4.21% for the second.

Going from CS(=O)(=O)Cc1cccc(C(=O)NC2CCSc3ccccc32)c1 (centres unmarked) to CC[n+]1ccc(C(=O)NCc2ccccc2)cc1.[Cl-], the “hERG current change (%, negative = inhibition) at 1uM” value falls from 16.3% to 12.3%.

Going from CCc1ccc2nc(Nc3nc(COC)cc(=O)[nH]3)nc(C)c2c1 to COCc1cc(=O)[nH]c(Nc2nc(C)c3cc(OC)ccc3n2)n1, the “hERG current change (%, negative = inhibition) at 1uM” value rises from -64.8% to 10%.

First: COCc1cc(=O)[nH]c(Nc2nc(C)c3ccccc3n2)n1
Second: CC(C)(C)c1nc2ccccc2[nH]1
The “hERG current change (%, negative = inhibition) at 1uM” value of the first is lower: 6.35% for the first, 10.8% for the second.

Going from CC(=O)Nc1ccc(C(=O)NC2CCCC2)cc1 to Cc1ccc(Cn2cccc(NC(=O)CCC3CCCC3)c2=O)cc1, the “hERG current change (%, negative = inhibition) at 1uM” value falls from 6.35% to 1.91%.

First: CSC1=NP(=S)(SC)N2CCCC2=C1C#N (centres unmarked)
Second: CCN1CCCC1Cn1cnc2c([nH]c3ccc(C)cc32)c1=O (centres unmarked)
The “hERG current change (%, negative = inhibition) at 1uM” value of the first is higher: 6.13% for the first, -63.4% for the second.

Going from CCCn1c2ccccc2c2cnn(CC(=O)N3CCOCC3)c(=O)c21 to CCCn1c2ccccc2c2cnn(CC(=O)N3CCN(C4CCCCC4)CC3)c(=O)c21, the “hERG current change (%, negative = inhibition) at 1uM” value falls from 7.27% to -68.5%.

Compared with CCCn1c2ccccc2c2cnn(CC(=O)NCCN(C)C)c(=O)c21, CCCn1c2ccccc2c2cnn(CC(=O)NCCN(CC)CC)c(=O)c21 is lower in “hERG current change (%, negative = inhibition) at 1uM” value: -12.5% for the first, -67% for the second.

Compared with CCCn1c2ccccc2c2cnn(CC(=O)NCCOC)c(=O)c21, CCC1CCCN1Cn1cnc2c([nH]c3ccccc32)c1=O (centres unmarked) is lower in “hERG current change (%, negative = inhibition) at 1uM” value: 6.19% for the first, -45.7% for the second.

Going from C[C@@H]1CC=C[C@H]2[C@H]1C(=O)N(Cc1ccccc1)[C@H]2c1ccc(-c2ccoc2)cc1F to CCc1[nH]nc2c1C1(C(=O)N(Cc3ccccc3)c3ccccc31)C(C#N)=C(N)O2 (centres unmarked), the “hERG current change (%, negative = inhibition) at 1uM” value falls from 17.9% to 15.5%.

First: Cc1cc(N2C3CCC2CC(O)(c2ccc(F)cc2)C3)nc(-c2ccccc2)n1 (centres unmarked)
Second: CCN1CCCC1CN(Cc1cc2ccc(C)cc2[nH]c1=O)C(=S)Nc1ccc(F)cc1 (centres unmarked)
The “hERG current change (%, negative = inhibition) at 1uM” value of the first is higher: 9% for the first, -70.6% for the second.

Going from O=C(CCN1CCN(c2ccccc2)CC1)N/N=C/c1ccccc1O to CCCN1CCN(C(=S)Nc2ccc([N+](=O)[O-])cc2)CC1, the “hERG current change (%, negative = inhibition) at 1uM” value falls from 9.66% to -11%.

Compared with COc1ccc(C(CNC(=O)COc2ccc([N+](=O)[O-])cc2)N2CCCCC2)cc1 (centres unmarked), COc1ccc(OCC(=O)NCC(c2ccc(OC)cc2)N2CCCCC2)cc1 (centres unmarked) is higher in “hERG current change (%, negative = inhibition) at 1uM” value: -52.1% for the first, -1.58% for the second.

Compared with O=c1c2[nH]c3ccc(Cl)cc3c2ncn1CCN1CCCCC1, Cc1ccc2[nH]c3c(=O)n(CCN4CCOCC4)cnc3c2c1 is higher in “hERG current change (%, negative = inhibition) at 1uM” value: -43.9% for the first, 6.2% for the second.

Compared with Cc1ccc2[nH]c3c(=O)n(CCC4=CCCCC4)cnc3c2c1, Cc1ccc2[nH]c3c(=O)n(CCN4CCNCC4)cnc3c2c1 is higher in “hERG current change (%, negative = inhibition) at 1uM” value: 11% for the first, 18.5% for the second.

Compared with CCN1CCCC1Cn1cnc2c([nH]c3cccc(Cl)c32)c1=O (centres unmarked), CCN1CCCC1Cn1cnc2c([nH]c3ccc(Cl)cc32)c1=O (centres unmarked) is lower in “hERG current change (%, negative = inhibition) at 1uM” value: -38.7% for the first, -69.4% for the second.

Compared with CCC1CCCN1Cn1cnc2c([nH]c3ccc(Cl)cc32)c1=O (centres unmarked), CCC1CCCN1Cn1cnc2c([nH]c3ccc(C)cc32)c1=O (centres unmarked) is higher in “hERG current change (%, negative = inhibition) at 1uM” value: -70.9% for the first, -54.9% for the second.

Compared with O=c1c2[nH]c3ccc(F)cc3c2ncn1CC1CCCO1 (centres unmarked), Cc1ccc2[nH]c3c(=O)n(CCCN4CCN(C)CC4)cnc3c2c1 is lower in “hERG current change (%, negative = inhibition) at 1uM” value: 4.81% for the first, -12.6% for the second.

First: COc1cccc(C(=O)Nc2ccncc2)c1OC
Second: COc1ccc(C(=O)NCCCn2ccnc2)cc1[N+](=O)[O-]
The “hERG current change (%, negative = inhibition) at 1uM” value of the first is higher: 9.58% for the first, 3.98% for the second.

Going from Cc1nn(CC(=O)c2cccc(Cl)c2)c(C)c1[N+](=O)[O-] to Cc1ccc(C(=O)NCCCn2ccnc2)cc1[N+](=O)[O-], the “hERG current change (%, negative = inhibition) at 1uM” value rises from 6.41% to 11.9%.

Going from Cc1ccc(/C=C2/C(=O)NC(=O)N(C)C2=O)cc1 to Cc1ccc(NC(=O)NC2CC(=O)N(c3ccc4c(c3)OCCO4)C2)cc1 (centres unmarked), the “hERG current change (%, negative = inhibition) at 1uM” value rises from 7.48% to 11.3%.

Compared with Cn1c(NC(=O)c2cc(-c3ccc4c(c3)OCO4)nc3ccccc23)cc(=O)n(C)c1=O, CCN(CC)CCN(Cc1cc2cc(C)ccc2[nH]c1=O)C(=S)Nc1ccccc1 is lower in “hERG current change (%, negative = inhibition) at 1uM” value: 2.87% for the first, -23.4% for the second.

Going from O=C(c1ccccc1)c1ccc(NCCCn2ccnc2)c([N+](=O)[O-])c1 to NS(=O)(=O)c1ccc(NCCCn2ccnc2)c([N+](=O)[O-])c1, the “hERG current change (%, negative = inhibition) at 1uM” value rises from -65.4% to 12%.

Compared with CCN(CC)S(=O)(=O)c1ccc(NCCCn2ccnc2)c([N+](=O)[O-])c1, Cl.O=C(NCCCn1ccnc1)c1ccc(N2CCCCCC2)c([N+](=O)[O-])c1 is lower in “hERG current change (%, negative = inhibition) at 1uM” value: -7.58% for the first, -51.6% for the second.

Going from Cl.O=C(NCCCn1ccnc1)c1ccc(S(=O)(=O)N2CCCCCC2)cc1 to O=C(NCCCN1CCOCC1)c1ccc(N2CCCC2)c([N+](=O)[O-])c1, the “hERG current change (%, negative = inhibition) at 1uM” value falls from 9.74% to 4.41%.

First: CCOc1ccc2[nH]c3nc(SCC(=O)OC(C)C)nnc3c2c1
Second: CCN1CCCC1CN(Cc1cc2ccc(C)cc2[nH]c1=O)C(=S)Nc1ccc(OC)cc1 (centres unmarked)
The “hERG current change (%, negative = inhibition) at 1uM” value of the first is lower: 14.6% for the first, 21.4% for the second.

Compared with CCN1CCCC1CN(Cc1cc2ccc(C)cc2[nH]c1=O)C(=S)Nc1cccc(OC)c1 (centres unmarked), Cc1ccc2cc(CN(CCN(C)C)C(=O)Nc3ccc(Cl)cc3)c(=O)[nH]c2c1 is higher in “hERG current change (%, negative = inhibition) at 1uM” value: -44% for the first, -20.7% for the second.

Compared with Cc1ccc2[nH]c(=O)c(CN(CCCN(C)C)C(=O)Nc3ccc(F)cc3)cc2c1, CCN(CC)CCN(Cc1cc2ccc(C)cc2[nH]c1=O)C(=O)Nc1ccc(Cl)cc1 is lower in “hERG current change (%, negative = inhibition) at 1uM” value: -37% for the first, -78.4% for the second.
